PubChem BioAssay AID687014 (The Scripps Research Institute Molecular Screening Center, 2013)
Hit rate of the full screen: of about 370,000 compounds, about 6,800 (1.8%) were called active. For the sample, actives were picked, then their nearest neighbours and some compounds at random. Values without a mark were called inactive.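 Rule for the calls: active = activation above a cutoff set at the mean of all screened compounds plus 3 SD (cut at about 10% in these data); inactive = the rest.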

Each compound was assayed on Nuclear hormone receptor DAF-12 (Heterodera glycines), GAL4 fusion (assay: hgDAF-12 GAL4 fusion reporter activation – cell-based, luminescence, HEK293, UAS-luciferase, primary screen (AID 687014;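 note: 0% = DMSO wells and 100% = sodium butyrate wells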)). Settings: HEK293 GAL4-hgDAF12 UAS-luciferase reporter, agonist luminescence; at 6.8 µM; hits give high values; normalized to butyrate control.

Question: `COc1cccc(NC(=O)CSc2nccn(-c3ccc4c(c3)OCCO4)c2=O)c1` was tested. Which activation did it give?
Answer: 0.16%

Question: For `O=C1c2ccccc2C(c2nc3ccccc3[nH]2)N1c1ccccc1` (stereo not drawn), which activation is on record?
Answer: 5.38%

Question: `O=S1(=O)c2c(NCc3ccco3)cccc2Oc2ccccc2CN1Cc1cn(Cc2cccc(C(F)(F)F)c2)nn1` was tested. Which activation did it give?
Answer: -3.4%

Question: For `CCCc1ccc(OCc2ccc(C(=O)N/N=C/c3cccc([N+](=O)[O-])c3)o2)c(OC)c1`, which activation is on record?
Answer: 0.57%

Question: For `CCS(=O)(=O)N1Cc2ccccc2CC1C(=O)Nc1nc2ccc(F)cc2s1` (stereo not drawn), which activation is on record?
Answer: 10.2%

Question: How did the activation turn out when `O=C(Cn1nnc(-c2ccccc2)n1)NC(=O)NC1CCCC1` was run?
Answer: 4.87%

Question: `Cc1ccc(-c2csc(N(Cc3ccco3)C(=O)c3cccs3)n2)cc1` was tested. Which activation did it give?
Answer: 4.33%

Question: `CCOCCCNC(=O)c1cc2c(=O)n3ccccc3nc2s1` was tested. Which activation did it give?
Answer: 3.33%

Question: How did the activation turn out when `CCOc1ccc(NC(=O)C2CCCN(C(=O)Nc3ccccc3)C2)cc1` (stereo not drawn) was run?
Answer: 1.89%

Question: With `Fc1ccccc1-c1cc2cc3c(cc2cn1)OCO3` as the compound, how does the activation read?
Answer: 16.3% (active)

Question: For `O=C(COC(=O)c1ccc(F)cc1)NCCCc1ccccc1`, which activation is on record?
Answer: -2.09%

Question: Which activation does the source give for `COc1ccc(N2CCN(CCNS(=O)(=O)c3ccc([N+](=O)[O-])cc3)CC2)cc1` here?
Answer: -4.01%

Question: `Cc1cnc(C(=O)N2CCCC(C(=O)c3ccc(C(F)(F)F)cc3)C2)cn1` (stereo not drawn) was tested. Which activation did it give?
Answer: 19.4% (active)

Question: How did the activation turn out when `NC1=NN(c2cccc(C(=O)O)c2)C(=O)C1` was run?
Answer: 0.87%

Question: Which activation does the source give for `Cc1cc(Br)cn2c(Cc3ccccc3C(F)(F)F)c(-c3ccc(Cl)cc3)nc12` here?
Answer: 0.95%

Question: With `O=C(OC12CCCN(C1)/C(=C/c1ccccc1)C2)c1ccco1` (stereo not drawn) as the compound, how does the activation read?
Answer: -2.49%

Question: Which activation does the source give for `O=C(c1cc(-c2ccccc2O)on1)N1CCCC1` here?
Answer: 13.1% (active)

Question: `COc1ccc(OC)c(CNC(=O)CCc2nc(-c3cccs3)no2)c1` was tested. Which activation did it give?
Answer: -2.24%

Question: `Cc1c(Cl)cccc1NC(=S)NCC(O)c1ccccc1` (stereo not drawn) was tested. Which activation did it give?
Answer: 0.77%

Question: For `COc1ccc2cc(CCl)c(Cl)nc2c1`, which activation is on record?
Answer: 5.31%

Question: For `Cc1nc(N2CCCCC2)sc1C=O`, which activation is on record?
Answer: 1.15%

Question: With `O=C(Nc1ccn(Cc2ccccc2)n1)c1n[nH]c([N+](=O)[O-])c1Cl` as the compound, how does the activation read?
Answer: 16.8% (active)

Question: How did the activation turn out when `CC1CCN(C(=O)CCNC(=O)c2ccccc2)CC1` was run?
Answer: 2.11%

Question: `CCOC(=O)c1ccc(NC2Nc3cc(C)nn3S2)cc1` (stereo not drawn) was tested. Which activation did it give?
Answer: 2.62%

Question: `COC(=O)[C@]12C[C@H](CC(=O)N3CCOCC3)C(=O)N(Cc3ccc(Cl)cc3Cl)C1=C[C@H](C(C)C)O[C@@H]2C1CC1` was tested. Which activation did it give?
Answer: -3.62%

Question: `CC1CC(=NNC(=O)C2COc3ccccc3O2)CC(C)(C)C1` (stereo not drawn) was tested. Which activation did it give?
Answer: 3.29%

Question: With `Cc1cccc(NC(=O)C[C@H]2CC[C@H]3[C@@H](COc4ccc(NC(=O)Nc5ccccc5)cc4C(=O)N3C)O2)c1` as the compound, how does the activation read?
Answer: -1.77%

Question: `CCS(=O)(=O)c1ccc(-c2cccc(NC(=O)c3ccc(Br)o3)c2)nn1` was tested. Which activation did it give?
Answer: 3.52%

Question: `COc1ccc(-c2csc3nc(-c4ccccc4F)oc(=O)c23)cc1OC` was tested. Which activation did it give?
Answer: -0.2%

Question: For `O=C(CCS(=O)(=O)c1cccc2nsnc12)N1CCN(c2ccccc2F)CC1`, which activation is on record?
Answer: 0.1%

Question: With `Cc1ccc(N2C(=O)c3ccccc3C2(O)c2ncc[nH]2)cc1` (stereo not drawn) as the compound, how does the activation read?
Answer: 0.14%

Question: `C=CS(=O)(=O)N(Cc1nnn(Cc2ccccc2)c1Br)[C@H](C(=O)OC)C(C)C` was tested. Which activation did it give?
Answer: -3.42%

Question: With `O=C(NCCOc1ccccc1)c1ccccc1F` as the compound, how does the activation read?
Answer: 15% (active)

Question: Which activation does the source give for `Cc1sc(NC(=O)c2ccc3ncsc3c2)c(C(N)=O)c1C` here?
Answer: 8.75%

Question: `Oc1ccc(-n2nnnc2SCc2c(F)cccc2Cl)cc1` was tested. Which activation did it give?
Answer: 0.63%

Question: With `CCN(c1cccc(C)c1)S(=O)(=O)c1ccc(-c2coc(C)n2)cc1` as the compound, how does the activation read?
Answer: -2.39%

Question: For `CCCCn1c(N)c(N(CC(C)C)C(=O)CSc2ccc([N+](=O)[O-])cc2)c(=O)[nH]c1=O`, which activation is on record?
Answer: 2.08%

Question: For `O=C(Nc1cccc(F)c1)NC1CCCCCCC1`, which activation is on record?
Answer: 10.7% (active)

Question: With `O=C(CCCCCN1C(=O)C2C3C=CC(C3)C2C1=O)Nc1ccccc1` (stereo not drawn) as the compound, how does the activation read?
Answer: 8.92%

Question: With `COc1ccc(OCc2cc(C(=O)NCC3(C)COC3)no2)c(Cl)c1` as the compound, how does the activation read?
Answer: 0.38%

Question: Which activation does the source give for `C[C@H](O)[C@@H]1CN2CCc3ccc(-c4ccc5c(c4)OCO5)cc3[C@@H]2C[C@@H]1N(C)C(=O)C1CCCCC1` here?
Answer: 5.63%

Question: `CC(=O)N1CCCN(C2=Nc3ccccc3Sc3ccccc32)CC1` was tested. Which activation did it give?
Answer: -3.68%

Question: How did the activation turn out when `N/C(=N\OC(=O)CC1CCCCC1)c1ccccc1` was run?
Answer: 0.73%

Question: For `COc1ccc(CN2C/C(=C/c3ccccc3)N3C(=O)C[C@@H](c4ccccc4)N=C23)c(OC)c1`, which activation is on record?
Answer: 1.14%

Question: With `COc1cc(SC)ccc1C(=O)Nc1cc(C)ccn1` as the compound, how does the activation read?
Answer: 15.5% (active)

Question: `Cc1ccc(C)c(NC(=O)CCC(=O)N/N=C2/CC(=O)CC(C)(C)C2)c1` was tested. Which activation did it give?
Answer: -0.63%

Question: With `COc1ccc(CNS(=O)(=O)c2cc(Br)ccc2Br)cc1` as the compound, how does the activation read?
Answer: 1.03%

Question: Which activation does the source give for `Cc1c[nH]c2cccc(-c3ccc(Cl)cc3)c12` here?
Answer: 5.56%

Question: For `COc1cccc(/C=C2\CC3(OC(C)=O)CCCN2C3)c1` (stereo not drawn), which activation is on record?
Answer: 1.14%

Question: `O=C(COC(=O)c1cc(=O)[nH]c2ccccc12)NCc1cccc(Cl)c1` was tested. Which activation did it give?
Answer: 0.1%

Question: Which activation does the source give for `O=C(OCc1cc(=O)n2ccsc2n1)C1(c2ccc(Cl)cc2)CC1` here?
Answer: -1.52%

Question: How did the activation turn out when `O=C1CCC2(CCC(c3ccc(Cl)cc3)CC2)N1CCO` (stereo not drawn) was run?
Answer: -4.23%

Question: `COc1ccc(-c2cn3cccnc3n2)cc1` was tested. Which activation did it give?
Answer: 14.7% (active)

Question: `O=S1(=O)c2c(cccc2N2CCCCC2)O[C@H](COCc2ccccc2)CN1C1CC1` was tested. Which activation did it give?
Answer: -1.38%

Question: `Cc1cc(C)c(S(=O)(=O)N2CCC(C(=O)OCc3c(C)noc3C)CC2)c(C)c1` was tested. Which activation did it give?
Answer: 1.53%

Question: With `COCCNC(=O)Cn1cc2c(n1)CCCCC2` as the compound, how does the activation read?
Answer: 0.5%

Question: Which activation does the source give for `O=C(Nc1ccc2c(c1)OCO2)C1CC(c2c(F)cccc2Cl)=NO1` (stereo not drawn) here?
Answer: 7.76%

Question: How did the activation turn out when `O=C(/C=C/c1ccc2c(c1)OCCO2)c1ccc(O)cc1` was run?
Answer: 11.8% (active)

Question: Which activation does the source give for `COc1ccc(C=C(C#N)C#N)c(CSc2ccccn2)c1` here?
Answer: -4.02%

Question: `COc1ccccc1Oc1ccc(N/C=C2/CCCC2=O)cc1` was tested. Which activation did it give?
Answer: 2.59%

Question: For `Cc1ccc(C2=CCN(C)C(=O)N2c2ccc(Cl)cc2)cc1`, which activation is on record?
Answer: 7.34%

Question: `COc1cccc(NC(=O)N(C)C[C@@H]2OCc3cn(nn3)CCCC(=O)N([C@@H](C)CO)C[C@H]2C)c1` was tested. Which activation did it give?
Answer: -1.94%

Question: With `O=C(Nc1ncccc1O)c1ccc(S(=O)(=O)N2CCCC2)cc1` as the compound, how does the activation read?
Answer: 26.2% (active)

Question: For `CC(C)C(=O)Nc1cccc(C(=O)Nc2ccc3c(c2)OCO3)c1`, which activation is on record?
Answer: 14.9% (active)

Question: How did the activation turn out when `CCCc1cc(C(=O)Nc2ccc(Cl)cn2)cs1` was run?
Answer: 12.9% (active)

Question: With `O=C(CSc1nnc(-c2ccccn2)n1-c1ccc(Cl)cc1)Nc1ccccc1-c1ccccc1` as the compound, how does the activation read?
Answer: -5.11%

Question: How did the activation turn out when `COCc1[nH]nc2c1C(c1ccccc1)N(c1ccccc1)C2=O` (stereo not drawn) was run?
Answer: 0.79%

Question: For `Cc1ccc(-n2c(SCC(=O)Nc3ccc(S(=O)(=O)Nc4nccs4)cc3)nnc2-c2ccccn2)cc1`, which activation is on record?
Answer: -1.35%

Question: For `Fc1ccc2nc(Nc3nc4c(s3)CCCC4)sc2c1`, which activation is on record?
Answer: 12.8% (active)

Question: How did the activation turn out when `COc1ccc(C(=O)Nc2ccnn2C2CCN(Cc3ccncc3)CC2)cc1` was run?
Answer: -1.76%

Question: How did the activation turn out when `COc1ccc(C(=O)Nc2ccc(-n3nncc3C(C)(C)C)cc2)cc1` was run?
Answer: -2.44%

Question: Which activation does the source give for `O=C(NC1CCC1)c1ccc(C#Cc2cccc(F)c2)c[n+]1[O-]` here?
Answer: 4.83%

Question: With `COc1cc(/C=N/O)ccc1OCc1ccc([N+](=O)[O-])cc1` as the compound, how does the activation read?
Answer: 19.8% (active)

Question: `Cc1ccc(S(=O)(=O)N(C)C)cc1NC(=O)COC(=O)C1COc2ccccc2O1` (stereo not drawn) was tested. Which activation did it give?
Answer: 1.41%

Question: For `COC(=O)[C@]12C[C@H](CC(=O)NCCc3ccccc3OC)C(=O)N(Cc3ccccc3)C1=C[C@H](C(C)C)O[C@@H]2C1CC1`, which activation is on record?
Answer: -1.92%

Question: Which activation does the source give for `COc1ccc(S(=O)(=O)N2CCCC2CNC(=O)C(=O)NC2CC2)cc1` (stereo not drawn) here?
Answer: 0.71%

Question: For `FC(F)(F)c1cccc(Cn2ccc3ccc(-c4ccc5ccn(Cc6ccccc6)c5c4)cc32)c1`, which activation is on record?
Answer: -0.72%

Question: How did the activation turn out when `CCCCN1CCN(C(=O)c2ccc3c(c2)NC(=O)C(C)(C)O3)CC1` was run?
Answer: 1.81%

Question: `Cc1ccsc1C(=O)NC1CCCCC1C` (stereo not drawn) was tested. Which activation did it give?
Answer: -0.72%

Question: How did the activation turn out when `COc1ccc(C#CCNCc2ccc(OC)cc2OC)cc1` was run?
Answer: -1.32%

Question: `CSc1ccc(/C=N/NC(=O)c2cccc(Cl)c2)cc1` was tested. Which activation did it give?
Answer: 15.8% (active)

Question: For `c1ccc(-c2cc(-c3ccccc3)[nH]n2)cc1`, which activation is on record?
Answer: 12.2% (active)

Question: How did the activation turn out when `COc1ccc2nc(SCc3ccccc3)nc(C)c2c1` was run?
Answer: 16.3% (active)

Question: `O=C(NC1CCCCN(Cc2cccc(C(F)(F)F)c2)C1=O)c1ccccc1I` (stereo not drawn) was tested. Which activation did it give?
Answer: -2.42%

Question: `OC(c1ccccc1)(c1ccccc1)C1CCN(CCCOc2ccc(-c3ccsc3)cc2)CC1` was tested. Which activation did it give?
Answer: -3.48%

Question: How did the activation turn out when `CCCCn1nc(C(=O)N2CCc3ccccc32)c2ccccc2c1=O` was run?
Answer: -0.16%

Question: `Cc1ccc(SCCC(=O)NCc2ccccn2)cc1` was tested. Which activation did it give?
Answer: 0.65%

Question: `CC(CCN1CCC(C(O)(c2ccccc2)c2ccccc2)CC1)Oc1ccc(Cl)cc1` (stereo not drawn) was tested. Which activation did it give?
Answer: -0.38%
